Here are results for 40 sequences from the OligoGym collection.
Also: reference of the scale not given here.

The first assay deals with TNFAIP6. Kind of assay: pooled miR-30 sensor sort-seq; sequence = guide strand. The conditions noted are these: shRNA.
For TATTTCAACATAATCAGCCAAG, the sensor-assay potency score (higher = more potent) was -1.38.
The same measure, in the same setting: to TTGAGTGTCTTCCCATAGCAAG belongs -1.58; to TAAAAATTTGCTTTGGATCTGT, 0.758; to TACTTGAGTCTAATGTGCCAGT, -0.543.
The same measure, in the same setting: the same measure for TTCAAATTCACACACCGCCTTA: -0.588; for TTCTCTGTGGTACACACCGGCT: -1.32; for TTGTATTTTTTCCTTGACTGGA: -0.793.
Turning to TTCCAGTAGAAGTAGTACTTGT, the sensor-assay potency score (higher = more potent) was -0.0924.
Same read-out and setting: to TGAAGCATCACTTAGAAACTTC belongs 0.148; to TATCTTCGTACTCATTTGGGAA, -0.842.

For the next assay, the target named is TNFRSF10A. The assay is described as above. The conditions noted are these: shRNA.
Regarding TTTCGTGAGGTCCAGCTGCCTC, the sensor-assay potency score (higher = more potent) is -0.987.
For TCTAAGTAGATGAACTTTCCAG, the sensor-assay potency score (higher = more potent) was -0.118.
For TTGCATACAAGGCATCCCCTGG, the sensor-assay potency score (higher = more potent) was -0.804.
Consider TTCTTTGTGGACACACTCGATG, for which the sensor-assay potency score (higher = more potent) was -0.86.
As to TTGAAGGTCTTGTGGACCCGGA, the sensor-assay potency score (higher = more potent) amounted to 0.23.
Regarding TCTTCTAAGTAGATGAACTTTC, the sensor-assay potency score (higher = more potent) is -0.791.
As for AAACTTGTCAAAGAACAGCATC, the sensor-assay potency score (higher = more potent) is -1.04.
As to TTAACTCCTAACACCTAAGAGG, the sensor-assay potency score (higher = more potent) was -0.905.
Turning to TGTATTAACTCCTAACACCTAA, the sensor-assay potency score (higher = more potent) was -0.808.
Consider TTGATGGTTGCAGCTGAGCTAG, for which the sensor-assay potency score (higher = more potent) is -1.28.
In turn, TTGATCATGAAGTTTGATGGTT displayed a sensor-assay potency score (higher = more potent) of 0.371.

The target in a further assay is TNIP2. The assay is described as above. The conditions noted are these: shRNA.
On to TAACAGTCGATTTTCTTCCTGC, for which the sensor-assay potency score (higher = more potent) is 0.411.
TATTCCATAGAACAGGATGGGG: the sensor-assay potency score (higher = more potent) is -0.938.
Same read-out and setting: to TTGCTCGTCACTGAAGCACTGC belongs 0.0739.
Still for that read-out and setting: to TTTTCTCTTCCAACTGTCTGTT belongs -0.371; to TTTCTCTTCCAACTGTCTGTTG, -0.51; to TTCTTCTAGTCGCTCAGTCAGC, -0.848.
In turn, TTGAATCCTACTTTGAGCCCGT registered a sensor-assay potency score (higher = more potent) of 0.603.
For TTTATTTTCTCTTCCAACTGTC, the sensor-assay potency score (higher = more potent) is 0.553.
The same measure, in the same setting: the same measure for TTCTCTTCCAACTGTCTGTTGA: 0.202; for TTCAACGTGAGTCACCTTCTGT: -0.171.
As for TTCTGACATGAAGTCATCCTTG, the sensor-assay potency score (higher = more potent) is -0.577.
As for TCCAACTGTCTGTTGAGCCGGG, the sensor-assay potency score (higher = more potent) was -0.18.

A further assay has as its target TNK1. The description is as above. The conditions noted are these: shRNA.
Regarding TATAGCAGCTCTTTTCTTCCAA, the sensor-assay potency score (higher = more potent) worked out at 0.014.
Regarding TCTCATAATCCATACTACCAGC, the sensor-assay potency score (higher = more potent) was -1.03.
Still for that read-out and setting: the same measure for TACAAAGTCGAAGTGCTCTGGC: 0.534; for TTTGCCTTCTTTCTGTCTCCAT: -0.221.
On the same count and under the same terms, to TTTGAAGGTGCGACCATTCTGG belongs 0.416; to TAGACTTAGGCCCAGAACGTAG, -0.86; to TAATGCTCCAGGATGCGCCAGC, -0.794.
